# Where “and” joins values, the source holds several entries; their conditions need not be identical. Equal values may be shown once. Inconclusive results are not listed. Where a call stands in place of a potency, no number is given. Where a structure was tested more than once in an assay, its records may differ in their call. Calls of active or inactive are those of the source. Unless noted, the call rests on the fitted dose curve; in most records, active means well fitted curve in the direction sought with a large enough effect in the repeat runs; inconclusive means weak or mixed curves; inactive means no such curve, though single readings can be large; an effect the other way counts as inactive or inconclusive.
# What was measured:
# [1] = qHTS assay to identify small molecule agonists of the constitutive androstane receptor (CAR) signaling pathway - cell viability counter screen (AID 1224836); further: nearly all actives have a fitted effect of over 45% in size; further: potency means the concentration at half of the fitted maximal effect; on viability change, negative = cytotoxic: series mostly up to about 92 µM
# Summary of the method: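 HepG2 cells stably carrying hCAR and a CYP2B6-2.2kb reporter were plated 4 h, then given compounds at 15 concentrations plus PK11195 (final 0.75 uM). After 23 h at 37 C, viability was read by CellTiter-Fluor fluorescence.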
# [2] = qHTS assay to identify small molecule antagonists of the constitutive androstane receptor (CAR) signaling pathway - cell viability counter screen (AID 1224837); further: nearly all actives have a fitted effect of over 45% in size; further: potency means the concentration at half of the fitted maximal effect; on activity change, negative = cytotoxicity: series mostly up to about 92 µM
# Summary of the method: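 Cytotoxicity counter-screen: CellTiter-Fluor fluorescence after 23 h compound exposure (15-point qHTS) in double-stable HepG2-CYP2B6-hCAR cells, with 50 nM CITCO added.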
# [3] = target: Nuclear receptor subfamily 1 group I member 3 (Homo sapiens) (UniProt Q14994); test: qHTS assay to identify small molecule agonists of the constitutive androstane receptor (CAR) signaling pathway (AID 1224839); further: nearly all actives have a fitted effect of over 15% in size; further: potency means the concentration at half of the fitted maximal effect;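 on activation: HepG2 cells stably carrying human CAR and a CYP2B6 luciferase reporter; series mostly up to about 92 µM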
# Nuclear receptor subfamily 1 group I member 3 (Homo sapiens), sequence (Q14994 whole entry, looked up): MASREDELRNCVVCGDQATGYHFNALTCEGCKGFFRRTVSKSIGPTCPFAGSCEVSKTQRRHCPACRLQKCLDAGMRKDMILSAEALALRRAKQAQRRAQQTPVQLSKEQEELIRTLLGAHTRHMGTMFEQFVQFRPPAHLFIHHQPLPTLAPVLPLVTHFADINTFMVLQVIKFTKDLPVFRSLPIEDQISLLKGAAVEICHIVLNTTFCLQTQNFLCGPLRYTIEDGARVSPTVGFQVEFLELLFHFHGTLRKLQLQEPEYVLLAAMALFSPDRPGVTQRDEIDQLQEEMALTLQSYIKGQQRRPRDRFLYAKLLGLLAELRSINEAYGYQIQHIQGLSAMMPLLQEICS
# Summary of the method: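 HepG2 cells stably expressing hCAR and a CYP2B6-2.2kb luciferase reporter were treated with compounds at 15 concentrations plus 0.75 uM PK11195 (final) for 24 h at 37 C; luminescence was read after ONE-Glo addition.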
# [4] = qHTS assay to identify small molecule antagonists of the estrogen related receptor signaling pathway with the pleiotropic PPARgamma coactivator (PGC) from Tox21 10K library - cell viability counter screen (AID 1224840; active means well fitted cell-killing curve with a large enough effect in the repeat runs, not every such curve was filed as active; further: nearly all actives have a fitted effect of over 40% in size; further: potency means the concentration at half of the fitted maximal effect)
# Summary of the method: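 Counter-screen for cytotoxicity: after 17.5 h compound exposure at 37 C, CellTiter-Fluor reagent added to PGC/ERR cells for 30 min and fluorescence read. Cells were seeded at 2,000 per well 6 h before dosing.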
# [5] = target: Thyrotropin receptor (Homo sapiens) (UniProt P16473); test: qHTS assay to identify small molecule agonists of the thyroid stimulating hormone receptor (TSHR) signaling pathway (AID 1224843; calls by dose curve; further: nearly all actives have a fitted effect of over 45% in size; further: potency means the concentration at half of the fitted maximal effect)
# Thyrotropin receptor (Homo sapiens), sequence (P16473 whole entry, looked up): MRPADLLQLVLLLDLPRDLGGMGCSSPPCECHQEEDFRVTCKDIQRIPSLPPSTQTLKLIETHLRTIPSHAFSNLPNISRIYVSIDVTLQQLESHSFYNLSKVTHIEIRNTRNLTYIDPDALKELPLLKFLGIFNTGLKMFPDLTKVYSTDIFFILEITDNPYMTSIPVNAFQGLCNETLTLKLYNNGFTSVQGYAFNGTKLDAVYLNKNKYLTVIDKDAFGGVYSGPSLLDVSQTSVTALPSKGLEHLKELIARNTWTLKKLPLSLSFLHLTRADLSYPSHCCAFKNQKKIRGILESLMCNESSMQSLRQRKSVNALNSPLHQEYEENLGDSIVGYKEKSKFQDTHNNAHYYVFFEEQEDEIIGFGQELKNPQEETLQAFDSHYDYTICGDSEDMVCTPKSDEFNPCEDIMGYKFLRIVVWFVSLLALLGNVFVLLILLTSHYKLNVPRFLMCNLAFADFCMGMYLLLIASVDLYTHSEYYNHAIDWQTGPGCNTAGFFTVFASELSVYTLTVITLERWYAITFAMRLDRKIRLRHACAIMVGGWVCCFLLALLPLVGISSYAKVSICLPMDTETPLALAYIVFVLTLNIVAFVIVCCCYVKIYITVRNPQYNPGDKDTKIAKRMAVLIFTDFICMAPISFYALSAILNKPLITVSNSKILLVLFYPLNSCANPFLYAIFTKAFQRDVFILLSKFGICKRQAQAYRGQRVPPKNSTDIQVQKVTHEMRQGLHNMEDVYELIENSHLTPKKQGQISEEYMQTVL
# Summary of the method: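 Compounds are titrated over 15 concentrations, in triplicate, onto TSHR-HEK293 cells seeded at 800/well. Plates sit 30 min at room temperature before cAMP-d2 and anti-cAMP cryptate are added; signal is read after a further hour.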
# [6] = qHTS assay to identify small molecule agonists of the hypoxia (HIF-1) signaling pathway - cell viability counter screen (AID 1224844; calls by dose curve; further: nearly all actives have a fitted effect of over 50% in size; further: potency means the concentration at half of the fitted maximal effect)
# Summary of the method: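 Cytotoxicity measured by CellTiter-Glo ATP luminescence in the wells also read for beta-lactamase signal. Cells were HRE-bla ME-180 (2,000/well, 0.5% dialyzed FBS), exposed to compounds for 17 h at 37C.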
# [7] = qHTS assay to identify small molecule antagonists of the estrogen related receptor signaling pathway with the pleiotropic PPARgamma coactivator (PGC) from Tox21 10K library (AID 1224841; call rule not given here; further: actives are mostly falling curves and most rising ones were filed inactive; nearly all actives have a fitted effect of over 50% in size; further: potency means the concentration at half of the fitted maximal effect; on activity, negative = inhibition: series mostly up to about 92 µM)
# Summary of the method: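 Luminescence (One-Glo, 30 min at room temperature) after 18 h compound treatment at 37 C of PGC/ERR reporter cells plated at 2,000 cells/well and settled 6 h beforehand.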
# [8] = qHTS assay to identify small molecule agonists of H2AX (AID 1224845; active means well fitted activation curve with a large enough effect in the signal ratio in the repeat runs, not every such curve was filed as active; the % refers to the signal ratio; further: potency means the concentration at half of the fitted maximal effect)
# Summary of the method: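 Wild-type CHO-K1 cells plated overnight, then exposed 3 hr at 37C to compounds at 15 concentrations (0.76% DMSO). Lysed, then HTRF anti-pH2AX(S139)-cryptate/anti-H2AX-d2 detection after 24 hr at room temperature; emissions 665 and 620 nm.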
# [9] = qHTS assay to identify small molecule agonists of the estrogen related receptor signaling pathway with the pleiotropic PPARgamma coactivator (PGC) from Tox21 10K library (AID 1224842); further: nearly all actives have a fitted effect of over 15% in size
# Summary of the method: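 PGC/ERR reporter cells (NTP line) were seeded 2,000 per well, rested 6 h at 37 C/5% CO2, then pin-dosed with compounds in DMSO for 18 h at 37 C; luciferase read by One-Glo luminescence after 30 min at room temperature.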
# [10] = target: Nuclear receptor subfamily 1 group I member 3 (Homo sapiens) (UniProt Q14994); test: qHTS assay to identify small molecule antagonists of the constitutive androstane receptor (CAR) signaling pathway (AID 1224838); further: nearly all actives have a fitted effect of over 40% in size
# Summary of the method: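 Antagonism measured as luciferase signal (ONE-Glo, 30 min, room temperature) in CAR-stimulated cells: HepG2-CYP2B6-hCAR double-stable line exposed 24 hr at 37 C to compound in a 15-point series plus 50 nM CITCO.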
smiles,measurement,setting,value
CCCSS/C(CCO)=C(\C)N(C=O)Cc1cnc(C)nc1N,Potency,[1],inactive
same,Potency,[2],inactive
same,Potency,[3],inactive
same,Potency,[4],inactive
same,Potency,[5],inactive
same,Potency,[6],inactive
C#CC(O)CCC (configuration not stated),Potency,[1],inactive
same,Potency,[2],inactive
same,Potency,[3],inactive
same,Potency,[4],inactive
same,Potency,[7],inactive
same,Potency,[5],inactive
same,Potency,[6],inactive
same,Potency,[8],inactive
CO[Si](CCCNCCNCCN)(OC)OC,Potency,[1],inactive
same,Potency,[2],inactive
same,Potency,[3],inactive
same,Potency,[4],inactive
same,Potency,[9],inactive
same,Potency,[5],inactive
same,Potency,[6],inactive
same,Potency,[8],inactive
CCN1CCN(c2cc(-c3ccc(F)cc3)c3c(n2)CCCCCC3)CC1,"viability change, negative = cytotoxic",[1],4.47% [at 19 µM] (inactive)
same,"activity change, negative = cytotoxicity",[2],3.17% [at 19 µM] (inactive)
same,activation,[3],-1.24% [at 19 µM] (inactive)
same,"viability change, negative = cytotoxic",[4],18% [at 19 µM] (inactive)
same,"activity, negative = inhibition",[7],3.89% [at 19 µM] (inactive)
same,activation,[5],-12.2% [at 19 µM] (inactive)
same,"activity change, negative = cytotoxicity",[6],0.919% [at 15.8 µM] (inactive)
same,activation (H2AX phosphorylation),[8],3.44% [at 31.6 µM] (inactive)
C1CC(COCC2CO2)CCC1COCC1CO1 (configuration not stated),Potency,[1],inactive
same,Potency,[2],inactive
same,Potency,[3],inactive
same,Potency,[4],inactive
same,Potency,[9],inactive
same,Potency,[5],inactive
same,Potency,[8],inactive
CCCCCCCCCCCCCc1ccccc1,Potency,[1],inactive
same,Potency,[2],inactive
same,Potency,[4],inactive
same,Potency,[5],inactive
same,Potency,[6],inactive
CCCCCCCC/C=C\CCCCCCCC(=O)OCCOC(=O)CCCCCCC/C=C\CCCCCCCC,Potency,[1],inactive
same,Potency,[2],inactive
same,Potency,[3],inactive
same,Potency,[4],inactive
same,Potency,[5],inactive
same,Potency,[6],inactive
same,Potency,[8],inactive
O[C@@H](c1cc(C(F)(F)F)nc2c(C(F)(F)F)cccc12)[C@H]1CCCCN1,Potency,[1],29.8 µM (active)
same,Potency,[2],29.8 µM (active)
same,Potency,[3],inactive
same,Potency,[7],inactive
same,Potency,[5],inactive
Cc1occc1SSc1ccoc1C,Potency,[1],inactive
same,Potency,[2],inactive
same,Potency,[3],inactive
same,Potency,[5],inactive
C=C(c1ccc(C(=O)O)cc1)c1cc2c(cc1C)C(C)(C)CCC2(C)C,Potency,[1],inactive
same,Potency,[2],inactive
same,Potency,[3],38.6 µM (active) and inactive
same,Potency,[4],61.1 µM (active) and inactive
same,Potency,[7],21.7 µM (active)
same,Potency,[6],15.5 µM (active) and 16.9 µM (active)
same,Potency,[8],89.8 µM (active)
CCCCCCCC(=O)OCC,Potency,[1],inactive
same,Potency,[2],inactive
same,Potency,[4],inactive
same,Potency,[7],inactive
same,Potency,[5],inactive
same,Potency,[6],inactive
same,Potency,[8],inactive
CC1CCCCN1CCCOC(=O)c1ccc(OC2CCCCC2)cc1 (configuration not stated),Potency,[1],inactive
same,Potency,[2],inactive
same,Potency,[4],inactive
same,Potency,[7],inactive
same,Potency,[9],inactive
same,Potency,[5],26.6 µM (active)
same,Potency,[8],inactive
CC(C)=C1CC[C@@H](C)CC1=O,Potency,[1],inactive
same,Potency,[2],inactive
same,Potency,[3],inactive
same,Potency,[4],inactive
same,Potency,[5],inactive
same,Potency,[8],inactive
C=CC(=O)OCCN(CC)CC,Potency,[1],inactive
same,Potency,[2],inactive
same,Potency,[3],inactive
same,Potency,[4],inactive
same,Potency,[5],inactive
[O]=[Zr],Potency,[1],inactive
same,Potency,[2],inactive
same,Potency,[4],inactive
same,Potency,[7],inactive
same,Potency,[9],inactive
same,Potency,[8],inactive
CCc1c(C(=O)O)c(=O)cnn1-c1ccc(Cl)cc1,Potency,[1],inactive
same,Potency,[2],inactive
same,Potency,[4],inactive
same,Potency,[7],inactive
same,Potency,[5],inactive
same,Potency,[6],inactive
same,Potency,[8],inactive
C=CCCCCCCC=C,Potency,[1],inactive
same,Potency,[2],inactive
same,Potency,[4],inactive
CCCCCCCCCCCCCCCC,Potency,[1],inactive
same,Potency,[2],inactive
same,Potency,[4],inactive
same,Potency,[7],inactive
same,Potency,[9],inactive
same,Potency,[5],inactive
same,Potency,[6],inactive
same,Potency,[8],inactive
CO[Si](CCC1CCC2OC2C1)(OC)OC (configuration not stated),Potency,[1],inactive
same,Potency,[2],inactive
same,Potency,[3],inactive
same,Potency,[4],inactive
same,Potency,[7],inactive
same,Potency,[5],inactive
same,Potency,[6],inactive
C/C=C/C=N/NC(=O)c1ccncc1,Potency,[1],inactive
same,Potency,[2],inactive
same,Potency,[3],inactive
same,Potency,[4],inactive
same,Potency,[5],inactive
C/C=C/c1ccc(OC)c(OC)c1,Potency,[1],inactive
same,Potency,[2],inactive
same,Potency,[4],inactive
same,Potency,[5],inactive
same,Potency,[6],inactive
OCCN1CN(CCO)CN(CCO)C1,Potency,[1],inactive
same,Potency,[2],inactive
same,Potency,[3],inactive
same,Potency,[4],inactive
same,Potency,[5],inactive
same,Potency,[8],inactive
O=C=NCc1cccc(CN=C=O)c1,"viability change, negative = cytotoxic",[1],-4.88% [at 19 µM] (inactive)
same,"activity change, negative = cytotoxicity",[2],-0.191% [at 19 µM] (inactive)
same,activation,[3],-1.77% [at 19 µM] (inactive)
same,"viability change, negative = cytotoxic",[4],-5.21% [at 19 µM] (inactive)
same,activation,[5],1.05% [at 19 µM] (inactive)
same,"activity change, negative = cytotoxicity",[6],6.46% [at 15.8 µM] (inactive)
same,activation (H2AX phosphorylation),[8],-2.62% [at 31.6 µM] (inactive)
c1ccc(Sc2ccccc2)cc1,Potency,[1],inactive
same,Potency,[2],inactive
same,Potency,[4],inactive
same,Potency,[6],inactive
CCCCCCCCCCCCCCCCCO,"viability change, negative = cytotoxic",[1],0.185% [at 19 µM] (inactive)
same,"activity, negative = inhibition",[10],9.23% [at 19 µM] (inactive)
same,activation,[3],0.0374% [at 19 µM] (inactive)
same,"viability change, negative = cytotoxic",[4],-0.916% [at 19 µM] (inactive)
same,"activity, negative = inhibition",[7],44.5% [at 19 µM] (inactive)
same,activation,[9],4.3% [at 19 µM] (inactive)
same,"activity change, negative = cytotoxicity",[6],4.42% [at 15.8 µM] (inactive)
same,activation (H2AX phosphorylation),[8],-3.22% [at 31.6 µM] (inactive)
Cc1cc(=O)[nH]c(=O)[nH]1,Potency,[1],inactive
same,Potency,[2],inactive
same,Potency,[4],inactive
same,Potency,[5],inactive
same,Potency,[8],inactive
CO[C@H]1C=CO[C@@]2(C)Oc3c(C)c(O)c4c(O)c(cc(O)c4c3C2=O)NC(=O)/C(C)=C\C=C/[C@H](C)[C@H](O)[C@@H](C)[C@@H](O)[C@@H](C)[C@H](OC(C)=O)[C@@H]1C,Potency,[1],61.6 µM (active)
same,Potency,[2],48.9 µM (active)
same,Potency,[7],inactive
same,Potency,[9],inactive
same,Potency,[6],22 µM (active)
CCCCCCCC(C)=O,Potency,[1],inactive
same,Potency,[2],inactive
same,Potency,[4],inactive
same,Potency,[5],inactive
same,Potency,[6],inactive
same,Potency,[8],inactive
